Assay results published in PubChem BioAssay (NCATS).
Results filed as inconclusive are left out. The source made the active and inactive calls. Calls follow the shape of the dose curve; as a rule, active = well fitted curve in the direction sought with a large enough effect; inconclusive = small, poorly fitted or top-dose-only effect, or another doubt; inactive = no such curve, though single readings can be large; an effect the other way counts as inactive or inconclusive.

Tests used:
[1] = biological target: Glutathione peroxidase 1 (Homo sapiens) (UniProt P07203); test: Primary qHTS Assay for Inhibitors of Recombinant Selenoprotein Glutathione Peroxidase 1 (GPX1) (AID 1845191); also: nearly all actives have a fitted effect of over 65% in size; as to activity, negative = inhibition: % is scaled to controls: 0 for no effect and ±100 for the full control effect
Summary of the method: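 10 nM GPX1 + cpd, 30 min RT; start w/ 1 mM GSH, 0.5 mM cumene hydroperoxide, 0.5 mM NADPH, 100 nM GR, 0.01% BSA; buffer 50 mM Tris-HCl pH 7.5, 2 mM EDTA, 150 mM NaCl; Fl 340/450, 0 & 15 min.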

[2] = biological target: Phospholipid hydroperoxide glutathione peroxidase GPX4 (Homo sapiens) (UniProt P36969); test: Primary qHTS Assay for Inhibitors of Recombinant Selenoprotein Glutathione Peroxidase 4 (GPX4) (AID 1845192); also: nearly all actives have a fitted effect of over 65% in size; as to activity change, negative = inhibition: series mostly up to about 50 µM; % is scaled to controls: 0 for no effect and ±100 for the full control effect
Summary of the method: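 NADPH consumption, followed by fluorescence at 340/450 nm between 0 and 15 min, reports GPX4 activity via coupled glutathione reductase (100 nM). Enzyme 200 nM was pre-exposed to compound 30 min; 0.5 mM cumene hydroperoxide and 1 mM GSH served as substrates.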

[3] = biological target: Luciferin 4-monooxygenase (Photinus pyralis) (UniProt P08659); test: Primary firefly luciferase (FLuc) qHTS assay for identification of artifact compounds. (AID 1845220); also: nearly all actives have a fitted effect of over 60% in size;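 as to activity change, negative = inhibition: series mostly up to about 54 µM; plate controls were DMSO vehicle for no effect and no enzyme for full effect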
Summary of the method: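 Cell-free, 1536-well qHTS. Buffer pH 7.6 with 0.01% Tween-20 and 0.05% BSA; 10 uM D-luciferin, 10 uM ATP; 10 nM P. pyralis luciferase; luminescence after 5 min.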

[4] = test system: Nanoluciferase (engineered Oplophorus gracilirostris luciferase); test: Primary Nanoluciferase (NLuc) qHTS assay for identification of artifact compounds. (AID 1845222);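 also: series mostly up to about 54 µM; 0% = DMSO and -100% = no enzyme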
Summary of the method: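 Compounds are pinned into diluted (1:55) conditioned medium of NLuc-expressing S16 cells and held 15 min at room temperature protected from light. Nano-Glo substrate follows, and luminescence is read 5 min later.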

[5] = Primary redox qHTS assay for identification of artifact compounds. (AID 1845223);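 also: 0% = DMSO and 100% = reference compound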
Summary of the method: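 Amplex Red (25 uM) and HRP (250 mU/mL) in HBSS, with compounds for 15 min, then 250 uM DTT for 30 min, room temperature, dark. Fluorescence 525/598 nm read; normalized to DMSO and 10 uM DA3003; Hill fit.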

Phospholipid hydroperoxide glutathione peroxidase GPX4 (Homo sapiens), sequence (P36969 whole entry, looked up): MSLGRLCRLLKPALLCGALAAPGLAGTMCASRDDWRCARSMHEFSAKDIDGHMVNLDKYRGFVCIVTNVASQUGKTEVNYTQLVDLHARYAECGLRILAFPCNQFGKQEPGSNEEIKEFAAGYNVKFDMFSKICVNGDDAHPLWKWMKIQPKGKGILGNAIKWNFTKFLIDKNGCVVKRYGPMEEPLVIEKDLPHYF
Glutathione peroxidase 1 (Homo sapiens), sequence (P07203 whole entry, looked up): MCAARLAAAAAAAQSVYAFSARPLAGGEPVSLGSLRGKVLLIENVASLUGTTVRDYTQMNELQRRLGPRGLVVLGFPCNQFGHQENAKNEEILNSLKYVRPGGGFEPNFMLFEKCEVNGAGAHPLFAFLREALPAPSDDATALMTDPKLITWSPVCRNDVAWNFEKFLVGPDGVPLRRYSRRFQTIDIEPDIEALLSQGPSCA

NC(N)=NCCC[C@H](NC(=O)c1sccc1NS(=O)(=O)c1cccc2nsnc12)C(=O)O
inactive: Potency [1] | Potency [2] | Potency [3] | Potency [4] | Potency [5]

CC(C)CC(=O)NCCn1cc(C(=O)O)c(=O)cc1C(O)c1ccccc1 (stereo not given)
inactive: Potency [1] | Potency [2] | Potency [3] | Potency [4] | Potency [5]

COc1cc(/C=C/C(=O)O[C@H]2C[C@@H]3C(C(=O)O)=CO[C@@H](O[C@@H]4O[C@H](CO)[C@@H](O)[C@H](O)[C@H]4O)[C@@H]3[C@H]2C)ccc1O
inactive: Potency [1] | Potency [2] | Potency [3] | Potency [4] | Potency [5]

CC1(C)C2CCC1(C)C(OC(=O)C(O)(CC(=O)O)CC(=O)O)C2 (stereo not given)
inactive: Potency [1] | Potency [2] | Potency [3] | Potency [4] | Potency [5]

COC(=O)[C@H](Cc1ccc([N+](=O)[O-])cc1)NC(=O)c1cccc2ccccc12
inactive: Potency [1] | Potency [2] | Potency [3] | Potency [4] | Potency [5]

CC(=O)/C=C/C1(O)C(C)(C)CC(O)CC1(C)O (stereo not given)
inactive: Potency [1] | Potency [2] | Potency [3] | Potency [4] | Potency [5]

CCC1=C(C)C(=O)C(C)CC12C(=O)CCC2C(=O)O (stereo not given)
inactive: Potency [1] | Potency [2] | Potency [3] | Potency [4] | Potency [5]

CC(=O)c1ccc(O[C@@H]2OC[C@@H](O)[C@H](O)[C@H]2O[C@]2(CO)O[C@H](CO)[C@@H](O)[C@@H]2O)c(O)c1
inactive: Potency [1] | Potency [2] | Potency [3] | Potency [4] | Potency [5]

C=C(C(=O)OC)[C@]12O[C@@](C)(CC[C@@]3(O)/C(=C\C)C(=O)O[C@]3(C)C[C@@H]1OC(=O)C(CO)CN1CCCC1C(=O)O)CC2=O (stereo not given in full)
inactive: Potency [1] | Potency [2] | Potency [3] | Potency [4] | Potency [5]

CC(=O)NC(C(=O)OC1CCC(C)(C)C2CC=C3C(=O)OCC3C12C)C(C)C (stereo not given)
inactive: Potency [1] | Potency [2] | Potency [3] | Potency [4] | Potency [5]

CC1(C)CC[C@]2(C(=O)O[C@@H]3O[C@H](CO)[C@@H](O)[C@H](O)[C@H]3O)CC[C@]3(C)C(=CCC4[C@@]5(C)C[C@@H](O)[C@H](O)[C@@](C)(CO)C5[C@H](O)C[C@]43C)C2C1 (stereo not given in full)
inactive: Potency [1] | Potency [2] | Potency [3] | Potency [4] | Potency [5]

Cc1ccc(Nc2nnc(-c3ccc([N+](=O)[O-])cc3)o2)cc1Cl
inactive: Potency [1] | Potency [2] | Potency [3] | Potency [4] | Potency [5]

COc1c(C)c(OCC(O)C(C)(C)O)cc2c1CNC2=O (stereo not given)
inactive: Potency [1] | Potency [2] | Potency [3] | Potency [4] | Potency [5]

C[C@@H]1C(=O)O[C@H]2[C@H]1CC[C@@]1(C)C(=O)C=C[C@@](C)(O)[C@H]21
inactive: Potency [1] | Potency [2] | Potency [3] | Potency [4] | Potency [5]

C=C(C(=O)O)C1CC(OC(=O)CC(C)CC)C2(C)CCCC(=C)C2C1 (stereo not given)
inactive: Potency [1] | Potency [2] | Potency [3] | Potency [4] | Potency [5]

CC(C)C1NC(=O)C2CCCN2C1=O (stereo not given)
inactive: Potency [1] | Potency [2] | Potency [3] | Potency [4] | Potency [5]

COc1cc(C[C@@]2(O)CO[C@@H](c3ccc(O[C@@H]4O[C@H](CO)[C@@H](O)[C@H](O)[C@H]4O)c(OC)c3)[C@H]2CO)ccc1O
inactive: Potency [1] | Potency [2] | Potency [3] | Potency [4] | Potency [5]

CC(C)(O)C1OC1C1=CC(=O)C2(C)OC2C1O (stereo not given)
inactive: Potency [1] | Potency [2] | Potency [3] | Potency [4] | Potency [5]

C[C@H]1[C@@H](O)[C@H](O)C2[C@]3(C)C([C@@H](O)[C@H]4OC(=O)[C@@H]1[C@@]24C)[C@](C)(O)C=C[C@H]3O[C@@H]1O[C@H](CO)[C@@H](O)[C@H](O)[C@H]1O (stereo not given in full)
inactive: Potency [1] | Potency [2] | Potency [3] | Potency [4] | Potency [5]

O=[N+]([O-])c1cc(Cl)ccc1S(=O)(=O)N1CCN(Cc2ccccc2)CC1
inactive: Potency [1] | Potency [2] | Potency [3] | Potency [4] | Potency [5]

N[C@@H](CC(=O)Nc1ccc(Oc2cc(F)c(F)cc2Br)cc1)C(=O)O
inactive: Potency [1] | Potency [2] | Potency [3] | Potency [4] | Potency [5]

COc1cc(C(=O)OC[C@@]2(O)CO[C@@H](O[C@H]3[C@H](Oc4ccc(O)cc4)O[C@H](CO)[C@@H](O)[C@@H]3O)[C@@H]2O)cc(OC)c1O
inactive: Potency [1] | Potency [2] | Potency [3] | Potency [4] | Potency [5]

COc1cc(CC2COC(c3ccc(OC4OC(CO)C(O)C(O)C4O)c(OC)c3)C2CO)ccc1O (stereo not given)
inactive: Potency [1] | Potency [2] | Potency [3] | Potency [4] | Potency [5]

CC12CC(O)C(O)C=C1c1cc(O)cc(O)c1C(=O)O2 (stereo not given)
inactive: Potency [1] | Potency [2] | Potency [3] | Potency [4] | Potency [5]

COCCCc1sc(-c2ccccc2)nc1C(=O)Nc1ccccc1-c1nc2cc(CN3CCCC3)cnc2s1
inactive: Potency [1] | Potency [2] | Potency [3] | Potency [4] | Potency [5]

CC1CC(=O)[C@]2(O)C(C(=O)OCCc3ccc(O)cc3)=CO[C@@H](O[C@@H]3O[C@H](CO)[C@@H](O)[C@H](O)[C@H]3O)[C@H]12 (stereo not given in full)
inactive: Potency [1] | Potency [2] | Potency [3] | Potency [4] | Potency [5]

COc1cc(C(C)=O)ccc1O[C@@H]1O[C@H](CO)[C@@H](O)[C@H](O)[C@H]1O
inactive: Potency [1] | Potency [2] | Potency [3] | Potency [4] | Potency [5]

CC1=CC(=O)C(=C(C)C)CC2C(C)(O)CCC12O (stereo not given)
inactive: Potency [1] | Potency [2] | Potency [3] | Potency [4] | Potency [5]

CC(=O)c1ccc(O[C@@H]2O[C@H](CO[C@@H]3OC[C@@H](O)[C@H](O)[C@H]3O)[C@@H](O)[C@H](O)[C@H]2O)cc1
inactive: Potency [1] | Potency [2] | Potency [3] | Potency [4] | Potency [5]

CC1(C)CC[C@]2(C(=O)O)[C@H](O)C[C@]3(C)C(=CCC4[C@@]5(C)CC[C@H](O[C@@H]6OC[C@@H](O)[C@H](O)[C@H]6O)[C@@](C)(C(=O)O)C5CC[C@]43C)[C@@H]2C1 (stereo not given in full)
inactive: Potency [1] | Potency [2] | Potency [3] | Potency [4] | Potency [5]

C[C@@H]1O[C@@H](O[C@H]2[C@@H]3C=CO[C@@H](O[C@@H]4O[C@H](CO)[C@@H](O)[C@H](O)[C@H]4O)[C@@H]3[C@@]3(CO)O[C@@H]23)[C@H](O)[C@H](O)[C@H]1OC(=O)/C=C/c1ccc(O)cc1
inactive: Potency [1] | Potency [2] | Potency [3] | Potency [4] | Potency [5]

COc1c(O)cc2c(c1O)C(=O)O[C@H](C)[C@H]2O
inactive: Potency [1] | Potency [2] | Potency [3] | Potency [4] | Potency [5]

COc1ccc2c(c1)N1C(=O)C[C@@]34C=CC[N@+]5([O-])CC[C@H]2[C@H](CC3)[C@@]145
inactive: Potency [1] | Potency [2] | Potency [3] | Potency [4] | Potency [5]

CCC(=O)N1CCc2cc(OC)c(O)cc2C1
inactive: Potency [1] | Potency [2] | Potency [3] | Potency [4] | Potency [5]

C[C@]1(O)CC[C@@H]2C(C(=O)O)=CO[C@@H](O[C@@H]3O[C@H](CO)[C@@H](O)[C@H](O)[C@H]3O)[C@@H]21
inactive: Potency [1] | Potency [2] | Potency [3] | Potency [4] | Potency [5]

C[C@H]1[C@H](C)C[C@@H](C(=O)O)C2CC[C@]3(C)C(=CC[C@@H]4[C@@]5(C)CC[C@H](O)C(C)(C)[C@@H]5CC[C@]43C)[C@@H]21 (stereo not given in full)
inactive: Potency [1] | Potency [2] | Potency [3] | Potency [4] | Potency [5]

C[C@]12CCC[C@](C)(C(=O)O)C1[C@@H](O)[C@@H](O)C13CC(CCC12)C(CO)(O[C@@H]1O[C@H](CO)[C@@H](O)[C@H](O)[C@H]1O)C3 (stereo not given in full)
inactive: Potency [1] | Potency [2] | Potency [3] | Potency [4] | Potency [5]

COc1ccnc(CCc2nc3ncccc3[nH]2)c1
inactive: Potency [1] | Potency [2] | Potency [3] | Potency [4] | Potency [5]

Oc1ccc2c(-c3c(-c4ccccn4)nn4c3CCC4)ccnc2c1
inactive: Potency [1] | Potency [2] | Potency [3] | Potency [4] | Potency [5]

CC(=O)OC[C@@]12C(=O)C[C@@H](C)[C@]3(C[C@@H](c4ccoc4)OC3=O)[C@H]1CC[C@H](OC(C)=O)[C@]21CO1
inactive: Potency [1] | Potency [2] | Potency [3] | Potency [4] | Potency [5]

COC1OC(OC)C(O)(CCC2(C)C(C)CCC3(C)C2CC(O)C(O)C32CO2)C1O (stereo not given)
inactive: Potency [1] | Potency [2] | Potency [3] | Potency [4] | Potency [5]

CC1(C)C[C@H](O)C[C@@]2(C)[C@H]1[C@H](O)C=C1COC(=O)[C@@]12O
inactive: Potency [1] | Potency [2] | Potency [3] | Potency [4] | Potency [5]

CC(C)=CCc1cc(O[C@@H]2O[C@H](CO[C@@H]3OC[C@](O)(CO)[C@H]3O)[C@@H](O)[C@H](O)[C@H]2O)ccc1O
inactive: Potency [1] | Potency [2] | Potency [3] | Potency [4] | Potency [5]

COc1ccc(N2CCN(CCCNC(=O)Cn3c(=O)c4cccn4c4c(C)ccnc43)CC2)cc1
inactive: Potency [1] | Potency [2] | Potency [3] | Potency [4] | Potency [5]

COc1c(O[C@@H]2O[C@H](CO)[C@@H](O)[C@H](O)[C@H]2O)c(CCC(=O)O)cc2ccoc12
inactive: Potency [1] | Potency [2] | Potency [3] | Potency [4] | Potency [5]

COC(=O)[C@@H](NC(=O)[C@H](CC(C)C)NC(=O)N(Cc1ccccc1)C[C@@H](O)[C@H](Cc1ccccc1)NC(=O)OC(C)(C)C)C(C)C
inactive: Potency [1] | Potency [2] | outcome [3] inactive [at 11.6 µM] | activity, negative = inhibition [4] -4.83% [at 11.6 µM] | redox activity (% of DA3003) [5] 19.1% [at 11.5 µM]

COc1ccc(/C=C/C(=O)O[C@@H]2[C@@H](O[C@@H]3O[C@H](CO)[C@@H](O)[C@H](O)[C@H]3O)[C@@H](O)[C@H](O[C@H]3C4C=CO[C@@H](O[C@@H]5O[C@H](CO)[C@@H](O)[C@H](O)[C@H]5O)C4[C@@]4(CO)O[C@@H]34)O[C@H]2C)cc1 (stereo not given in full)
inactive: Potency [1] | Potency [2] | activity change, negative = inhibition [3] -3.03% [at 11.6 µM] | activity, negative = inhibition [4] 1.1% [at 11.6 µM] | redox activity (% of DA3003) [5] 9.47% [at 11.5 µM]
